# FLuc inh-1 – Firefly luciferase inhibition profiling of diverse chemical library using quantitative high-throughput screening; Luciferin 4-monooxygenase (Photinus pyralis), P08659; purified P. pyralis luciferase, luminescence, biochemical; AID 1347043, 2019; 76,000 compounds, 2.5% hits; Potency, µM (highest dose often 115 µM), actives largely listed as inhibitors; also: % is scaled to controls: 0 for no effect and ±100 for the full control effect; nearly all actives have a fitted effect of over 65% in size
# Target sequence (P08659 whole entry, looked up): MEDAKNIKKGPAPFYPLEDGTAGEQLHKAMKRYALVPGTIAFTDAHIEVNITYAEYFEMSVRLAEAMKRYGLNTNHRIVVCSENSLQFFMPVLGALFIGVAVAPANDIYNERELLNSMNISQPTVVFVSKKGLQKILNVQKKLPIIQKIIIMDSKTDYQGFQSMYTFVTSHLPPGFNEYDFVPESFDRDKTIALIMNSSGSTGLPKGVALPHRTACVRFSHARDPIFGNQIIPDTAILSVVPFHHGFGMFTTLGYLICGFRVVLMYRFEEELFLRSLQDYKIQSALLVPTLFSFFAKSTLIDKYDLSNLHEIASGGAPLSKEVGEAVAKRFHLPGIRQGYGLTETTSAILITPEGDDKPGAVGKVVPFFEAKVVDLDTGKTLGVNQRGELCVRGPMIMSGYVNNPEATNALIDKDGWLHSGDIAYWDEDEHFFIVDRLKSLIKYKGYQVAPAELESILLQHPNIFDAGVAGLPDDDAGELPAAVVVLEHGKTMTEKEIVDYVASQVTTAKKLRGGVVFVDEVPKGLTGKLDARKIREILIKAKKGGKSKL
#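 Luminescence read by CCD imager after adding enzyme (10nM final) to wells holding compound, titrated in qHTS. Substrates 10uM each D-luciferin and ATP; buffer 50mM Tris acetate pH 7.5, 10mM Mg acetate, Tween-20, BSA.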
# NPR1 antag – Natriuretic polypeptide receptor (hNpr1) antagonism - Primary qHTS; Atrial natriuretic peptide receptor 1 (Homo sapiens), P16066; HEK293 hNpr1 GloSensor cGMP, ANP-stimulated luminescence; 76,000 compounds, 1.6% hits; Potency, µM (doses to about 46.3 µM), for the others: top-dose activity change, negative = inhibition, most hits filed as inhibitors; calls by dose curve; also: % is scaled to controls: 0 for no effect and ±100 for the full control effect; nearly all actives have a fitted effect of over 60% in size
#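 Compound pre-incubated 30 min at room temperature on GloSensor-loaded HEK293 cells stably carrying hNpr1 and the pGS-40F cGMP biosensor. Stimulation uses hNppA at 0.1 nM final; luminescence is taken at baseline and 20 min post-agonist.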
# NIH3T3 tox – Cytotoxic Profiling in NIH 3T3 Cell Line of Diverse Libraries Using Quantitative High-Throughput Screening; NIH 3T3 viability, CellTiter-Glo ATP luminescence, 48-72 h; Potency, µM (series often up to 96.7 µM), inactives show top-dose activity change, negative = cytotoxicity, hits mostly inhibitors; 94,000 compounds, 4.3% hits; also: % is scaled to controls: 0 for no effect and ±100 for the full control effect; nearly all actives have a fitted effect of over 55% in size
#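 First NIH 3T3 cells are plated at 400 cells/well; next compound is pinned in; then plates incubate 48 or 72 hr at 37 °C; finally CellTiter-Glo is added and luminescence read after 10 min.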
# HEK293 tox – Cytotoxic Profiling in HEK 293 Cell Line of Diverse Libraries Using Quantitative High-Throughput Screening. Potency, µM (titrated, usually from 115 µM), inactives show top-dose activity change, negative = cytotoxicity, actives largely listed as inhibitors. HEK 293 viability, ATP luminescence (CellTiter-Glo), 48-72 h. 94,000 compounds, 6.6% hits; also: % is scaled to controls: 0 for no effect and ±100 for the full control effect; nearly all actives have a fitted effect of over 60% in size
#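 Cytotoxicity was scored by loss of ATP-coupled luminescence (CellTiter-Glo) in HEK 293 cells. Compound treatment ran 48 or 72 hr at 37 degree Celsius, 5% CO2, 95% humidity.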
# FLuc SDR -ATP – Firefly luciferase (FLuc-C-HiBiT) SDR gain of signal screen - without ATP; shares compounds with FLuc inh-1; Purified FLuc-C-HiBiT, Nano-Glo HiBiT luminescence, no ATP; 1,300 compounds, 7.8% hits; Potency, µM (top dose mostly 32.7 µM), for inactives: at the top dose activation (signal gain), most hits filed as activators; also: nearly all actives have a fitted effect of over 55% in size
# FLuc SDR ATP – Firefly luciferase (FLuc-C-HiBiT) SDR gain of signal screen - plus ATP; shares compounds with FLuc inh-1; purified FLuc-C-HiBiT + ATP, HiBiT complementation luminescence; Potency, µM (top dose mostly 32.7 µM), for inactives: top-dose activation (gain of signal), hits mostly activators; 1,300 compounds, 8.7% hits; AID 1963319, 2024;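 also: signal reports ligand binding via conformational change of the enzyme rather than luciferase catalysis; % of control where 0% means no effect; nearly all actives have a fitted effect of over 55% in size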
# FLuc inh-2 – Firefly luciferase (FLuc-C-HiBiT) enzymatic inhibition screen - Functional assay; shares compounds with FLuc inh-1; purified FLuc-C-HiBiT enzyme, luciferin luminescence; Potency, µM (series often up to 32.7 µM), inactives show top-dose activity change, negative = inhibition, most hits filed as inhibitors; 1,300 compounds, 42% hits; also: % is scaled to controls: 0 for no effect and ±100 for the full control effect; nearly all actives have a fitted effect of over 70% in size
# An asterisk follows results filed as active; i = inactive; ? = inconclusive; . = no result given; [ ] = another dose, or the depositor's remark. A selection: hits, their analogues and other compounds. The true share with any hit is near 11%. Unless noted, calls follow the shape of the dose curve; as a rule, active = well fitted curve in the direction sought with a large enough effect; inconclusive = small, poorly fitted or top-dose-only effect, or another doubt; inactive = no such curve, though single readings can be large; an effect the other way counts as inactive or inconclusive. Potency is read from the fitted curve at half-maximal effect.
SMILES,FLuc inh-1,NPR1 antag,NIH3T3 tox,HEK293 tox,FLuc SDR -ATP,FLuc SDR ATP,FLuc inh-2
O=C(CNC(=O)C1CCCN1C(=O)c1cccc(-c2cccnc2)c1)c1ccccc1 (centres undefined),.,.,-16%,?,.,.,.
CNC(=O)c1cc2cc(-c3c(C)noc3C)nc(-c3cccc(OC)c3OC)c2o1,i,5%[70.6 µM],?,?,.,.,.
N#Cc1c(NC(=O)c2cccc3ccccc23)sc2c1CCCC2,.,.,.,.,12%,8%,-20%
Cc1nn2c(c1-c1cccnc1N1CCOCC1)N(C(=O)c1cc3ccccc3n1C)CCC2,i,5%,?,-11%,.,.,.
COc1ccc(C(=O)NCC2Cc3cc(C)cc(-c4nc5ccccc5s4)c3O2)c(OC)c1OC (centres undefined),.,.,.,.,15%,11%,1%
CC(=O)NC1(C)CN(Cc2ccc(-c3ccc(Oc4ccccc4)cc3)s2)C1,13µM*,16µM*,28µM*,28µM*,12%[49.3 µM],10%[49.3 µM],?
COc1ccc(-c2nc3ccccc3s2)cc1NC(=O)c1cccc([N+](=O)[O-])c1C,.,.,.,.,15%,14%,6.2µM*
Cc1ccc(-c2cc3c(=O)n(CCNC(=O)C4CCCCC4)ccn3n2)c(C)c1,2µM*,?,?,?,?,?,2.5µM*
COc1ccc(C2Cn3cnc(C(=O)N4CCC(C(=O)Nc5ccc(C)c(F)c5)CC4)c3CO2)cc1 (centres undefined),?,-18%,-10%,-13%,.,.,.
Cc1nc(N2CCC(NCCc3cccnc3)CC2)c2ccsc2n1,i,3%,-21%,?,.,.,.
CN(Cc1cccn1C)C(=O)NC1CCCC1,i,2%[70.6 µM],?,?,.,.,.
O=c1oc2ccc(F)cc2cc1-c1nc(-c2cccs2)no1,.,.,.,.,14%,20%,?
O=C(NCCCN1CCOCC1)C1Cn2cccc2C(=O)N1Cc1ccccc1 (centres undefined),.,.,i,-5%,.,.,.
Cc1cc(C)n(CCC(=O)N2Cc3ccccc3OC3(CCN(C(C)C)CC3)C2)n1,.,.,-9%,i,.,.,.
O=C(Nc1ccc(-c2nc3ccccc3s2)c(O)c1)c1ccccc1,.,.,.,.,14%,11%,-2%
O=C(NCCN1CCOCC1)c1nc2sccn2c1-c1ccncc1,.,.,4%,-3%,.,.,.
CCOC(=O)N1CCC(=O)N(CC2CC2)Cc2cc(OC)ccc21,.,.,-31%,?,.,.,.
CCN(CCCNC(=O)C1CCCCC(=O)N1C)c1ccccc1 (centres undefined),i,1%,-11%,3%,.,.,.
Cc1ccccc1C(=O)N1CCN(C(=O)c2nc3cccnc3n(CC(C)C)c2=O)CC1,.,.,-8%,i,.,.,.
CC1=C[C@@H](CNCc2ccc(F)cc2)[C@H](C(C)C)C[C@H]1Cc1nnc(C)o1,i,-13%[70.6 µM],?,?,.,.,.
C=CCNC(=O)c1cnn2cc(C)ccc12,?,0%[70.6 µM],-25%[174 µM],-6%[230 µM],.,.,.
COc1ccc(-c2ccc3ncc(Nc4cc(F)cc(N5CCOCC5)c4)n3n2)cc1OC,8.9µM*,2%,18µM*,?,19%,12%,?
c1ccc(-c2nnc([C@H]3CCN(C4CCOCC4)C3)o2)cc1,?,4%[70.6 µM],-8%[174 µM],-1%[172 µM],.,.,.
Cc1ccc(CNC(=O)Nc2cccc(-c3ccc(N4CCOCC4)nn3)c2)cc1,1.3µM*,-25%,?,?,?,?,2.8µM*
COc1ccc(OC)c(S(=O)(=O)Nc2nc3c(s2)C[C@]2(C)CC[C@@H]4[C@H](OC(=O)[C@H]4C)[C@H]2[C@@H]3C)c1,i,0%,?,?,.,.,.
SMILES,FLuc inh-1,NPR1 antag,NIH3T3 tox,HEK293 tox,FLuc SDR -ATP,FLuc SDR ATP,FLuc inh-2
Cc1nc(N2CCC(NC(=O)c3ccccn3)CC2)cc(C(F)(F)F)n1,i,?,?,?,.,.,.
CCCCOc1ccc(C(=O)Nc2ccc(-c3nc4ccccc4s3)cc2C)cc1,.,.,.,.,18%,10%,0%
COc1ccc(C(=O)NC2CCCN(Cc3ccc(-c4cc(C)cc(C)c4)cc3)C2)cc1 (centres undefined),.,.,-12%,-17%,.,.,.
OCC1(CN2CCCC2)CCN(Cc2ccc(Cl)cc2)CC1,i,2%,?,?,.,.,.
O=C(O)c1cccc2c1CCN2C(=O)c1ccc(F)cc1,1.3µM*,?,?,-29%,21%,1.2µM*,1.8µM*
O=C(O)c1cccc(-c2noc(-c3ccccc3Cl)n2)c1,.,.,.,.,2.8µM*,0.0062µM*,0.0035µM*
O=C(Nc1cccc(C(F)(F)F)c1)N[C@H]1CO[C@H]2[C@@H]1OC[C@@H]2n1nnnc1Oc1ccccc1,i,0%,-1%,i,.,.,.
C=CCNC(=O)c1cccc2c(C)nnn12,14µM*,-15%[70.6 µM],-13%[174 µM],-15%[230 µM],11%[65.7 µM],14%[65.7 µM],-13%[65.7 µM]
O=C1CN(C(=O)OCc2ccccc2)CC(O)CN1Cc1ccc2c(c1)OCO2 (centres undefined),.,.,?,-26%,.,.,.
O=C1OCCN1CCNc1ccc(-c2nc(-c3ccccc3F)no2)cn1,5.6µM*,?,?,45µM*,19%,19%,?
NCc1ccc(-c2cccnc2)cc1,.,.,-4%[138 µM],-3%[172 µM],.,.,.
N#Cc1cccc(NC(=O)O[C@@H]2CO[C@H]3[C@@H]2OC[C@@H]3n2nnnc2SC2CCCC2)c1,i,5%,4%,3%,.,.,.
Cc1nn(-c2ccccn2)c(C)c1[C@@H]1C=C[C@@H](NC(=O)C2CCCCC2)C1,i,-8%[70.6 µM],?,?,.,.,.
COCCNc1cc(-c2ccc3ccccc3n2)c2cc[nH]c2n1,10µM*,-19%,?,?,13%,17%,?
COc1ccc(CN2CCOC[C@H](OCC(=O)N(C)C)C2)cc1,i,0%[70.6 µM],i,i,18%[49.3 µM],10%[49.3 µM],-1%[49.3 µM]

# Compound activity deposited in PubChem BioAssay by National Center for Advancing Translational Sciences (NCATS).
